# Among all 220,000 compounds or so, about 3,300 (1.5%) were called active. What follows is part of a selection rich in actives, with near analogues and random picks from the rest. Unmarked numbers belong to inactive results.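 How the source made its calls: active means compounds that cut the protein-peptide binding signal by more than 50% relative to plate controls in a single-dose test; inactive means the rest.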
# Target: Induced myeloid leukemia cell differentiation protein Mcl-1 (Homo sapiens) (UniProt Q07820)
# Sequence (Q07820 whole entry, looked up): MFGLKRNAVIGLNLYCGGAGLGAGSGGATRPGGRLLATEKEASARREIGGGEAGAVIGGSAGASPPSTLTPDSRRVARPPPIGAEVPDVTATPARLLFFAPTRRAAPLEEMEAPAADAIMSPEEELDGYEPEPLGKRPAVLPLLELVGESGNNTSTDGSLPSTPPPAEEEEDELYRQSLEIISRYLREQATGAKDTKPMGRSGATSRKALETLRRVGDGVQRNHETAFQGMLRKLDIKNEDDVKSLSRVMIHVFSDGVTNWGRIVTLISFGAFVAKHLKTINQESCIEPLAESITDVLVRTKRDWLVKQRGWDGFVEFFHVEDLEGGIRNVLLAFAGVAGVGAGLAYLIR
# Assay: disruptors of Mcl-1 and Noxa BH3 peptide – biochemical, TR-FRET, 1536-well, primary screen (AID 1022);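 further: His-tagged Mcl-1 with rhodamine Noxa BH3 peptide and terbium anti-His antibody; 0% = Mcl-1 plus Noxa peptide wells and 100% = peptide-only wells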
# Details: TR-FRET Mcl-1/Noxa peptide binding, 2 h; at 21.7 µM; stronger effect = higher value
row,Structure (SMILES),inhibition
1,COc1ccc(C/C(N)=N/OC(=O)c2ccco2)cc1OC,64.8% (active)
2,Cc1cccc(N=C2NC(=O)/C(=C/c3cn(C)c4ccccc34)S2)c1,4.96%
3,COc1ccccc1Cn1c(CO)nc2ccccc21,7.12%
4,COCCNC(=O)Nc1ccc2nc(-c3ccco3)c(-c3ccco3)nc2c1,107% (active)
5,COc1ccc(OC)c(Nc2nc(-c3ccc(O)c(O)c3)cs2)c1,69.2% (active)
6,Cn1nc(C(F)(F)F)cc1-c1ccc(/C=C(\C#N)C(=O)c2cccc(C(F)(F)F)c2)s1,8.47%
7,CSc1sc(C(=O)NNC(=O)c2ccc(Cl)cc2)c2c1C=CCC2,0.01%
8,Cc1ccc2c(c1)c1ncn(Cc3ccc(F)cc3)c(=O)c1n2C,-20.4%
9,CC(=O)N1C(=O)/C(=C2\SC(=S)N(NC(=O)c3ccc(O)cc3)C2=O)c2ccccc21,94.5% (active)
10,CC(C)CNC(=S)NC(=O)c1ccc(Cl)cc1,62.4% (active)
11,Nc1nnn(CC(=O)N/N=C/c2ccccc2)n1,-7.14%
12,NC(=O)c1c(Nc2nc3c(F)cccc3s2)sc2c1CCCC2,94.4% (active)
13,COC(=O)c1nc(NC(=O)c2ccc(F)cc2)n[nH]1,-6.78%
14,C/C=C(/C)C(=O)Nc1cccc(C2=NOC3(C2)C[C@@H](C(N)=O)N(C(=O)C2(C)CC2)C3)c1 (some centres undefined),10.3%
15,CCOC(=O)c1c(CC(C)C)csc1/N=C/C1=C(O)CCCC1=O,-5.98%
16,C=CC(COCc1ccccc1)N(Cc1ccccc1)S(=O)(=O)c1ccccc1Br (centres undefined),-9.99%
17,O=C(COc1ccccc1[N+](=O)[O-])NC1CC1,-42.2%
18,O=C(NCc1ccco1)c1nc(-c2ccccc2)n(-c2ccccc2)n1,-7.46%
19,Cc1ccc(-c2cc(C(=O)NN)n[nH]2)o1,11.3%
20,COC(=O)c1cccc(NS(C)(=O)=O)c1,-15.1%
21,CCOc1ccc(/C=N/Nc2nncc(-c3ccccc3)n2)cc1OC,14.2%
22,Cn1c2ccccc2c(=O)c2c(=O)n(Cc3ccco3)c(COc3ccccc3)nc21,60% (active)
23,CCCCCCCN=C(C)c1ccccc1O,-3.31%
24,Cc1ccc(CN(C)CC(=O)Nc2cccc([N+](=O)[O-])c2)o1,-9.25%
25,Cc1ccc(-c2csc(-c3cc(C)on3)n2)cc1,-2.5%

row,Structure (SMILES),inhibition
1,Cc1cc(-c2nc(C)c(-c3nnc(SCC(=O)Nc4ccccc4)n3C)s2)no1,3.26%
2,FC(F)(F)c1ccc(-n2cn[nH]c2=S)cc1,-8.38%
3,COc1ccc(N2CCC(CNC(=S)Nc3c(C)cccc3C)C2)cc1 (centres undefined),17.1%
4,CS(=O)(=O)c1ccc(Cl)c(NC(=O)Nc2ccccc2)c1,2.41%
5,N#CC1=C(N)Oc2c(sc3ccccc23)C1c1ccco1 (centres undefined),51.5% (active)
6,Cc1ccc(C)c2c1cc(C)c1nnc(SCC(=O)Nc3cccc(C(=O)O)c3)n12,4.65%
7,Oc1ccc(N2CCN(C(=S)NCc3ccccc3)CC2)cc1,61.1% (active)
8,Cc1ccc(OCC(=O)c2cc(C)n(Cc3ccco3)c2C)c([N+](=O)[O-])n1,8.57%
9,Oc1ccc(N=Nc2nccs2)c(O)c1,-33.2%
10,Cc1nc(-c2ccc(Cl)cc2)sc1C(=O)NN,-14.8%
11,NC(=S)Nc1c(Cl)cccc1Cl,-2.54%
12,Cc1cc(NC(=O)Nc2ccc(Cl)cc2)n(-c2ccccc2)n1,-3.74%
13,COc1cccc2c(C)c(C(=O)O)[nH]c12,83.1% (active)
14,Cc1ccc(C(=O)N/C(=C\c2ccco2)C(=O)NC2CCS(=O)(=O)C2)cc1 (centres undefined),2.28%
15,Cc1nc(N)sc1N=Nc1c(C)n(C)n(-c2ccccc2)c1=O,13%
16,Cc1ccc(NC(=S)NC(=O)/C=C/c2ccc(Cl)cc2)cc1,3.6%
17,O=C(Cc1cccs1)Nc1nnc(C2CC2)s1,-2.68%
18,C=CCN1CC(C)/C(=N\O)CC1C (centres undefined),9.5%
19,Cc1nc(-c2ccc(Cl)cc2)sc1C(=O)CBr,61% (active)
20,Cc1ccc(-c2cc(C(=O)Nc3nn[nH]n3)c3ccccc3n2)c(C)c1,10.4%
21,O=C1NC[C@@H](Cc2ccc(O)cc2)N(CCc2cccc(F)c2)C1=O,6.16%
22,CCNC(=O)CCc1nc(-c2ccc(C)cc2)no1,-1.4%
23,COc1ccc(OCC(=O)Nc2ccc(N3CCC(C)CC3)cc2)cc1,5.22%
24,Clc1ccc2nc(-c3ccccc3)nc(C(Cl)Cl)c2c1,-22.1%
25,C/C=C(\C)C(=O)N1CC2(CC(c3cccc(NC(=O)CCCCC)c3)=NO2)C[C@@H]1C(N)=O (some centres undefined),-15.7%

row,Structure (SMILES),inhibition
1,Cc1cc(=O)[nH]c2nnnn12,0.51%
2,CCc1ccc2nc3sc(C(=O)Nc4nnc(CC)s4)c(N)c3cc2c1,90.1% (active)
3,Cc1nc(C(=O)N2CCCC(C(=O)c3ccc(Cl)cc3)C2)cs1 (centres undefined),-4.61%
4,Cc1ccc(Cn2c(C)nc3c(c2=O)c2nc4ccccc4nc2n3Cc2ccco2)cc1,63.1% (active)
5,N#Cc1c(C(F)(F)F)cc(-c2cccs2)nc1N1CCCCC1,-6.66%
6,Cc1ccc(NC(=O)COC(=O)CCc2nc3ccccc3n2-c2ccccc2)c(C)c1,4.37%
7,Cc1cc(OCC(=O)NC2CCN(C)CC2)ccc1[N+](=O)[O-],55.3% (active)
8,CCOc1cccc(/C=N/N2C(=O)CSC2=S)c1O,37.8%
9,O=C(CSc1nc2ccccc2s1)Nc1ccc(C(=O)O)cc1,2.75%
10,Nc1ccc(-c2nnc(-c3ccc(-c4ccccc4)cc3)o2)cc1,65.7% (active)
11,Cn1nccc1NC(=O)CC(CC(=O)O)c1ccccc1 (centres undefined),-13%
12,CCc1ccccc1N1C(=O)C2C3CC(=O)C(c4ccccc43)C2C1=O (centres undefined),1.91%
13,CCN1C(=O)/C(=c2\s/c(=C3\Sc4ccccc4N3C)c(=O)n2C)N(C)C1=S,46.4%
14,CC12CN3CCN(CC(C3)/C1=N\NC(=O)c1ccccc1N)C2,15.5%
15,Nc1ncc(-c2cc3ccccc3oc2=O)s1,21.7%
16,COCCn1c(SCC(=O)c2[nH]c(C)c(C(C)=O)c2C)nc2ccccc2c1=O,-5.29%
17,CCOC(=O)c1c(NC(=S)NC)sc2c1CCCC2,11.9%
18,COc1ccc2nc(NC(=O)NC3CCCCC3)sc2c1,-0.53%
19,Cc1cccc(N(CC(=O)N=Nc2c(O)[nH]c3ccccc23)S(C)(=O)=O)c1C,9.08%
20,COc1ccc(C(=O)O/N=C(\N)Cc2ccc(Cl)cc2Cl)cc1OC,6.09%
21,COc1ccc(OC)c(N=Cc2c(O)[nH]c3ccccc23)c1,20.4%
22,CCN(CC)C(=O)c1ccc(O)c(OC)c1,4.61%
23,CCOC(=O)c1ccc(S(=O)(=O)N(CCO)Cc2cc3cc(OC)c(OC)cc3[nH]c2=O)cc1,-2.09%
24,COc1ccc2nc(Nc3nc4cc5c(cc4s3)OCCO5)sc2c1,-76.2%
25,COC(=O)c1nc(NC(=O)c2ccc(C(C)(C)C)cc2)n[nH]1,69.2% (active)

row,Structure (SMILES),inhibition
1,O=C(/C=C/c1ccccc1[N+](=O)[O-])OC1CCCCC1=O (centres undefined),5.64%
2,CC(C)(C)c1ccc(CCC2OCC(CN3CCOCC3)O2)cc1 (centres undefined),-0.05%
3,COc1ccc2c(c1)C(=C(C#N)C#N)C(=O)N2CCc1ccccc1,-4.33%
4,CCOc1ccc2[nH]c(=O)c(C(c3nnnn3CCOC)N3CCOCC3)cc2c1 (centres undefined),-4.39%
5,COc1ccc(COCCN2CCN(S(=O)(=O)c3ccccc3)CCC2=O)cc1,4.91%
6,O=C(Nc1ccccc1)c1nnsc1S(=O)(=O)c1ccc(Cl)cc1,68.7% (active)
7,Cc1ccc(N2NC(=O)/C(=C/C=C/c3ccco3)C2=O)cc1C,6.33%
8,COc1ccc(Cc2nnc(NC(=O)Cc3cccs3)s2)cc1,101% (active)
9,CN(CC(=O)NCCc1ccccn1)S(=O)(=O)c1ccc(Cl)cc1,0.36%
10,Cc1c(NC(=O)c2cc(-c3ccc(Cl)s3)nc3ccccc23)c(=O)n(-c2ccccc2)n1C,-5.37%
11,Cc1nc2cc3c(cc2s1)OCO3,4.53%
12,CC(CCO)Nc1nc2c([nH]1)c(=O)n(C)c(=O)n2C (centres undefined),-3.43%
13,COc1ccc(CCNCC(O)Cn2ccc3ccccc32)cc1OC (centres undefined),15.7%
14,O=C(NC(=O)N1CCSCC1)c1c(Cl)cccc1Cl,2.15%
15,O=C(N/N=C/c1ccc([N+](=O)[O-])o1)c1cccc(S(=O)(=O)N2CCOCC2)c1,5.84%
16,O=C(NCc1ccccn1)c1ccc2nc(-c3ccco3)c(-c3ccco3)nc2c1,91.8% (active)
17,O=C(N/N=C/c1ccccn1)c1cccnc1,-27.9%
18,O=c1oc(-c2ccccc2NS(=O)(=O)c2ccc(Cl)cc2)nc2ccccc12,-43.7%
19,CC(C)CCN1NC2(CCC(C)CC2)NC1=S (centres undefined),10.8%
20,COc1ccc2c(CN3CCN(S(=O)(=O)c4cccs4)CC3)cc(=O)oc2c1,-3.37%
21,O=C(COC(=O)C1CCCCC1)Nc1ccc([N+](=O)[O-])cc1,-0.21%
22,Cc1ccc(/C=N/NC(=O)CN2CCN(Cc3ccccc3)CC2)s1,14.9%
23,O=c1[nH]c2ccccc2n2c(-c3ccccc3)nnc12,101% (active)
24,COc1ccc(C(=O)C2CCCN(Cc3ccc4nonc4c3)C2)c(C)c1 (centres undefined),0.59%

# — PubChem BioAssay AID1022 (Emory University Molecular Libraries Screening Center, 2008)
